The subject of experiment [1] is transactivating tegument protein VP16 (Human herpesvirus 1). As to the kind of experiment: compounds suppressing VP16-driven luciferase signal – cell-based, luminescence, single concentration, counter-screen for SRC2 inhibitor project (AID 652007; in the data active means inhibition above about 36%). The settings on record: cell-based VP16 transactivation luciferase reporter, at 8.9 µM, active compounds read high. On the technique in general: A counterscreen serves to expose hits that act by an unwanted route or on another target.

The target of experiment [2] is Nuclear receptor coactivator 2 (Homo sapiens) (UniProt Q15596). As to the kind of experiment: inhibition of GAL4-SRC2 driven luciferase expression – cell-based, luminescence, HEK293, triplicate, confirmation (AID 652008).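 Further: 0% = DMSO-treated cells and 100% = Gossypol at 36 µM.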 The settings on record: HEK293 GAL4-SRC2 luciferase reporter, at 8.9 µM, active compounds read high. (In general: A reporter such as luciferase makes a cellular process visible.)
Nuclear receptor coactivator 2 (Homo sapiens), sequence (Q15596 whole entry, looked up, the tested form may be a part): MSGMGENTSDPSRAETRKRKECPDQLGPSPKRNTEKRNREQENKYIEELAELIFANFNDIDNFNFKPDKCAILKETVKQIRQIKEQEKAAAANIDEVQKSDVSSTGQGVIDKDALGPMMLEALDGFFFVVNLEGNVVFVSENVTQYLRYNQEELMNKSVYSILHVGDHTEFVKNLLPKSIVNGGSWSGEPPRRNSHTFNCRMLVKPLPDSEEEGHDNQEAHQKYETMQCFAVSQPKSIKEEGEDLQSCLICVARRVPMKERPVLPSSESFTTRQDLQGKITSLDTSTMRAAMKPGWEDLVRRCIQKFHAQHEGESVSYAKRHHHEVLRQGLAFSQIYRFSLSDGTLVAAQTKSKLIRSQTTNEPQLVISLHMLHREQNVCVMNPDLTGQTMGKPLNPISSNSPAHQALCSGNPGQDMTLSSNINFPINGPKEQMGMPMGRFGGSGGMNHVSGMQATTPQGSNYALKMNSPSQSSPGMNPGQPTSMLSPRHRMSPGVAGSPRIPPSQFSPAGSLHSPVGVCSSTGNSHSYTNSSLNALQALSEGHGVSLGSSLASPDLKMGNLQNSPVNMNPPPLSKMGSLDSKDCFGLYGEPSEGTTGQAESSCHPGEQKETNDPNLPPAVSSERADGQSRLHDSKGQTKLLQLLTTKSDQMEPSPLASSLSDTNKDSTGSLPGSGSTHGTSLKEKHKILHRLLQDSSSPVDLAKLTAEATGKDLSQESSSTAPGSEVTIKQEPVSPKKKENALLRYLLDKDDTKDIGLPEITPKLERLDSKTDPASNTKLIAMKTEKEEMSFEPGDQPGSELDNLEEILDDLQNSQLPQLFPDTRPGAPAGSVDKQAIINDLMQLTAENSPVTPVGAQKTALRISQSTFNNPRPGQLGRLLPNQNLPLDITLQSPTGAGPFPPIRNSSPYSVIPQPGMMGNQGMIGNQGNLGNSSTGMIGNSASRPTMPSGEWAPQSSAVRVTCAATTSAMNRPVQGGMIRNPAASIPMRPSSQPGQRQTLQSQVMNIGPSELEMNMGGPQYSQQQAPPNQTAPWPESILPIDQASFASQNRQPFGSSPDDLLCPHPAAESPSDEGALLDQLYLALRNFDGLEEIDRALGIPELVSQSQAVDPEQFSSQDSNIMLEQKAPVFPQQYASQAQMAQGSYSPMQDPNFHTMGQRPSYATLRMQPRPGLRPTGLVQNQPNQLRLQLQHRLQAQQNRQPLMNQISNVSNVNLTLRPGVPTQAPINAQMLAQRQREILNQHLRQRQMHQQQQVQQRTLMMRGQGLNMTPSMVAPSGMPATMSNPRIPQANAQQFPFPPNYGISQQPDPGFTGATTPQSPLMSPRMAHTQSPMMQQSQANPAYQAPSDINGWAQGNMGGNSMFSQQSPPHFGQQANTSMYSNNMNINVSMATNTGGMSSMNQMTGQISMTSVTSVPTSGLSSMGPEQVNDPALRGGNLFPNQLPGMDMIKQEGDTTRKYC

Molecules are shown by their SMILES. Unmarked numbers belong to inactive results. The source made the active and inactive calls.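 How the source made its calls, unless noted: active means mean inhibition above 46.5%, the solvent-only control mean plus 3 SD; inactive means the rest.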

The term inhibition denotes the drop in the measured response relative to a control, in per cent.

`CC(C)C[C@@H]1Cc2[nH][nH]c(=O)c2[C@H](C(C)C)O1`: the inhibition in experiment [1] was -6.29%; in experiment [2], -23.6%.
Regarding `Cc1ccc2nc(-c3cc(N)cc(N)c3)oc2c1`, the values for the inhibition in experiment [1] and in experiment [2] were -8.66% and 38.3%, respectively.
Turning to `Cc1ccc(C(=O)c2cnc3ccccc3c2-c2ccccc2)cc1`, the values for the inhibition in experiment [1] and in experiment [2] were -3.52% and 16.4%, respectively.
For `O=C(CSc1nc(N2CCOCC2)nc(N2CCOCC2)n1)Nc1ccccc1F`, the inhibition in experiment [1] was 1.31%; in experiment [2] it was 14.8%.
On to `Cc1ccc(NCc2nnc(SCC(=O)c3ccccc3)n2Cc2ccco2)c(C)c1`, for which the inhibition in experiment [1] is -11.6%; in experiment [2], -16.7%.
Taken in the same sequence, the figures for `CCCCC(=O)Nc1ccc(C)c(S(=O)(=O)N2CCCCCC2)c1` were -13.7% and 18.4%.
For `CN(Cc1ccccc1)C(=O)c1ccc(NC(=O)C2CCN(C(=O)OC(C)(C)C)CC2)cc1`, the inhibition in experiment [1] was 15.8%; in experiment [2], 60.4% (active).
Taken in the same sequence, the figures for `NC(=O)C1CCN(CCS(=O)(=O)c2ccc(Cl)cc2)CC1` were -1.09% and -24.6%.
Taken in the same sequence, the figures for `Nc1ccc(C(=O)n2c3ccccc3c3ccccc32)cc1` were 20.2% and 17.5%.
Taken in the same sequence, the figures for `CC(=O)Nc1cccc(-c2cc(NC(C)=O)c3ncc(-c4ccc(F)cc4)n3c2)c1` were 12% and 2.54%.
For `Cc1sc(NC(=O)CCCC(=O)O)c(C(N)=O)c1-c1ccccc1`, the figures for the inhibition in experiment [1] and in experiment [2] were 37.1% (active) and 75.5% (active), respectively.
As to `O=C(c1ccc(Cl)cc1)C(CN1CCCCC1)c1ccccc1` (stereo unspecified), the figures for the inhibition in experiment [1] and in experiment [2] were 32.9% and 57.8% (active), respectively.
Taken in the same sequence, the figures for `Cn1cc(S(=O)(=O)Nc2ccc3c(c2)OCCO3)cn1` were -16% and 32.5%.

The record behind these values is PubChem BioAssay.
